CRE Fsk mod – alters forskolin-stimulated CRE reporter signaling in CHO cells; CHO CRE-bla reporter (cAMP response element driving beta-lactamase), forskolin EC10, beta-lactamase ratio; Potency, µM (doses to about 38.2 µM), without a hit: at the top dose activity change, negative = inhibition, usual class: activators; hit rate 2.5% among 71,000; AID 662; active = well fitted activation curve with a large enough effect in the signal ratio, with a control signal flat, not every such curve was filed as active; inconclusive = small, poorly fitted or top-dose-only effect, or effect the other way, or a change in a side signal; the % refers to the signal ratio; note: % of control where 0% means no effect
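AC50 values, positive or negative, reflect shifts in EC10 NKH 477-induced CRE-bla reporter activity in CHO cells. Incubation lasted 3 h at 37 °C before CCF4 substrate (2 h, room temperature) and ratiometric 460/530 nm reading.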
TSHR agonist – TSH receptor (human) agonism. hit rate 0.48% among 73,000. HEK293-CNG-TSHR cells (CNG channel as cAMP sensor), membrane potential dye, cAMP. Potency, µM (series often up to 57.1 µM), without a hit: at the top dose activation, usual class: activators. P16473; active = well fitted activation curve with a large enough effect in the main read-out, with a control signal flat, not every such curve was filed as active; inconclusive = small, poorly fitted or top-dose-only effect, or a change in a side signal; inactive = no such curve, though single readings can be large or run the other way; % of control where 0% means no effect;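 note: the control signal comes from parental cells without the receptor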
Target sequence (P16473 whole entry, looked up): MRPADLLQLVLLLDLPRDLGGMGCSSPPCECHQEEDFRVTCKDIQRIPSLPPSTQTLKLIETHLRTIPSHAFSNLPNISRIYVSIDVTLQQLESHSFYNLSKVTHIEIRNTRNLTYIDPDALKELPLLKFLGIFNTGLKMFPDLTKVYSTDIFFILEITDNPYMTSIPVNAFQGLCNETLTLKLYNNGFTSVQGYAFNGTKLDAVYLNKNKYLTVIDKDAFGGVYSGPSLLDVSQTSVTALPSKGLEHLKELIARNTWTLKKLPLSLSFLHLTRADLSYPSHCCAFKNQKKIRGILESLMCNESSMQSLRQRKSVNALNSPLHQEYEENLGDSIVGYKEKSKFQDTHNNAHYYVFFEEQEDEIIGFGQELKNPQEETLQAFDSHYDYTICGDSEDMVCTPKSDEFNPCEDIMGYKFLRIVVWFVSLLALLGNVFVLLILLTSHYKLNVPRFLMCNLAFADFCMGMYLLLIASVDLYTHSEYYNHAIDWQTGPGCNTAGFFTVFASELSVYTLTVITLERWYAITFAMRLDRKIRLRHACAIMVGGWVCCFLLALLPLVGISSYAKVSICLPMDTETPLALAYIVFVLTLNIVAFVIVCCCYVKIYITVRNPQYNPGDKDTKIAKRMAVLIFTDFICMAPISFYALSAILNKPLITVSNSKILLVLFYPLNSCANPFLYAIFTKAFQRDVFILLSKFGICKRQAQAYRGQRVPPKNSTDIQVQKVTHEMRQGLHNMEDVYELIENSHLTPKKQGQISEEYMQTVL
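HEK 293 cells stably expressing TSHR and a modified CNG channel, with CNG-only parental cells as counterscreen, were preloaded 60 min at room temperature with membrane potential dye containing 100 uM RO 20-1724. Compound exposure was 30 min, and depolarization was read as fluorescence at 590 nm.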
ERK AVP block – blocks ERK signaling stimulated by vasopressin. HEK293-V1b, vasopressin-stimulated pERK AlphaScreen. Potency, µM (top dose mostly 57.5 µM), for inactives: at the top dose activity, negative = inhibition, most hits filed as inhibitors. hit rate 0.99% among 72,000. AID 995; note: % is set by controls: 0 for no effect and ±100 for the full control effect; nearly all actives have a fitted effect of over 55% in size
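V1b-HEK293 cells; cpd 30 min 37C; 25 nM vasopressin 5 min; lyse 10 min; AlphaScreen beads 5 hr RT. Normalized to DMSO basal and 25 nM vasopressin; AC50 by Hill fit.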
HEK293 cAMP ctrl – raises cAMP in parental HEK293 cells, TSHR agonist counter-screen; hit rate 2.5% among 73,000; parental HEK293 CNG cAMP sensor, membrane potential fluorescence; Potency, µM (series often up to 57.1 µM), without a hit: top-dose activation, hits mostly activators; note: % of control where 0% means no effect; nearly all actives have a fitted effect of over 55% in size
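Parental HEK 293 cells stably expressing a cAMP-gated CNG channel were loaded with membrane potential dye containing 100 uM RO 20-1724 for 60 min. Compound added for 30 min; depolarization read as fluorescence intensity at 590 nm.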
* = called active by the depositor; ? = inconclusive; · = not tested or not shown; [ ] = dose if it differs, or a comment. Most compounds without a hit are left out; they make up all but 6% or so of the library. Unless noted, calls come from the whole dose curve; as a rule, active = well fitted curve in the direction sought with a large enough effect; inconclusive = small, poorly fitted or top-dose-only effect, or another doubt; inactive = no such curve, though single readings can be large; an effect the other way counts as inactive or inconclusive. Potency is the fitted concentration of half-maximal effect.

SMILES	CRE Fsk mod	TSHR agonist	ERK AVP block	HEK293 cAMP ctrl
COc1ccc(N2CCN(Cc3nc4c(c(=O)[nH]c(=O)n4C)n3CCCc3ccccc3)CC2)cc1	10µM*	27.7%	8.4%	-2.8%
N#Cc1cc2c(=O)n3ccccc3nc2n(Cc2cccnc2)c1=O	1µM*	-5.3%	-20.6%	0.1%
CC1(C)CC(=O)C2=C(C1)OC(N)=C(C#N)C2C#Cc1ccccc1 (centres undefined)	-13.0%	18.3%	-10.4%	4.4%
CN(C)C(=O)[C@H]1C[C@@H]1[C@H](NC(=O)OCc1ccccc1)c1ccccc1	-17.4%	?	3.2%	?
CCCCOCCCn1c(-c2ccco2)nc2nc3ccccc3nc21	12.6µM*	21.0%	-12.9%	17.1%
COC(=O)[C@@H]1[C@@H](O)[C@]2(O)c3ccccc3O[C@]2(c2ccccc2)[C@H]1c1ccccc1	·	13.5%[11.4 µM]	30.1%[11.5 µM]	0.0%[11.4 µM]
CCN(C(=O)CN1CCCc2ccccc21)c1c(N)n(Cc2ccccc2)c(=O)[nH]c1=O	-1.7%	7.8%	-3.6%	0.5%
COCCCn1c(-c2ccco2)nc2ccccc2c1=O	?	-4.2%	-17.3%	2.4%
COc1ccc(Cl)cc1C(=O)N(Cc1nc(-c2cccc(C)c2)no1)C(C)C	?	25.1µM*	2.6%	11.5%[11.4 µM]
COc1ccc(Oc2ncc3nc(-c4cccs4)c(=O)n(C)c3n2)cc1	2.51µM*	?	18.1%	?
Cc1cc(NC(=O)CSc2nc(-c3ccco3)cc(C(F)(F)F)n2)no1	3.98µM*	14.8%	6.5%	14.5%
CCc1nnc(NC(=O)CSc2nnc(-c3ccoc3C)n2-c2ccc(C)cc2)s1	?	15.8µM*	-16.5%	22.0%
c1ccc2c(N3CCCCC3)nc(N3CCCC3)nc2c1	?	?	-3.1%	12.6µM*
CCOC(=O)C(C)Sc1ncnc2nc[nH]c12 (centres undefined)	-2.0%	4.0%[11.4 µM]	-10.7%	3.8%
CCOc1ccccc1NC(=O)N1CCCC1C(=O)Nc1nnc(CC)s1 (centres undefined)	-0.2%	5.0%	2.4%	5.8%
Cc1ccc(C)n1-n1c(C)nc2sc(-c3ccccc3)cc2c1=O	?	?	-22.7%	3.16µM*
Cn1c(=O)c(-c2ccc(Cl)cc2)nc2cnc(Nc3ccccc3)nc21	12.6µM*	3.3%	11.9%	5.7%
Cc1nc(N)c(C#N)c(-c2ccccc2)c1C	?	3.7%	-23.0%	6.5%
c1ccc(-c2nnc(SCc3cn4ccsc4n3)o2)cc1	10µM*	3.4%	7.0%	7.2%
Cc1c(=O)n(OCc2ccccc2)c2ccccc2[n+]1[O-]	?	0.8%[11.4 µM]	-28.9%	1.9%[11.4 µM]
Nc1nc(=O)n(C2OC(CO)C(O)C2O)cc1Cl (centres undefined)	·	·	19.9%	·
COc1ccc(Nc2nc(N)nc(C(F)(F)F)n2)c(OC)c1	12.6µM*	10.2%	-22.1%	6.1%
COCCn1c(=O)c(-c2cccs2)nc2cnc(N3CCOCC3)nc21	2µM*	-1.9%	19.3%	4.0%
COC(=O)[C@H]1C[C@H]2CC[C@H](O)C[C@H]2N1Cc1c(F)cccc1Cl	·	·	-16.2%	·
Cc1cc(N2CCN(C/C=C/c3ccccc3)CC2)n2ncnc2n1	0.0%	?	10.2%	?
SMILES	CRE Fsk mod	TSHR agonist	ERK AVP block	HEK293 cAMP ctrl
CCCCCn1c(CN(C)Cc2ccccc2)nc2c1c(=O)n(C)c(=O)n2C	?	?	-0.8%	20µM*
CCOC(=O)c1[nH]c(COC(=O)C2CC(=O)N(Cc3ccccc3)C2)c(C(=O)OCC)c1C (centres undefined)	?	?	?	25.1µM*
CC(C)[C@@H]1NC(=O)[C@H](CCCCN)NC(=O)[C@H](Cc2c[nH]c3ccccc23)NC(=O)[C@H](Cc2ccc(O)cc2)NC(=O)[C@H](C)N(C)C(=O)[C@H](Cc2ccccc2)NC1=O	-7.7%	3.0%	-21.8%	2.7%
COCCn1nnnc1CN(Cc1cccnc1)Cc1cc2cc(OC)ccc2[nH]c1=O	13.6%	-3.9%	-2.5%	8.0%
COc1cc(CNc2ccc(C)c(C)c2)cc(OC)c1OC	5.6%	?	39.8µM*	?
COc1ccc(-c2nc(C#N)c(N3CCCCCC3)o2)cc1OC	1.26µM*	·	?	8.1%
COc1ccc(/C=C/N(CCc2ccc(OC)c(OC)c2)C(=O)c2ccccn2)cc1	·	5.0%[11.4 µM]	20.0%[11.5 µM]	15.0%[11.4 µM]
O=c1cc(CSc2ccc(Cl)cc2)nc2nc[nH]n12	-5.2%	?	10.3%	10µM*
CCn1nc(NC(=O)c2ccncc2)c2cc3cccc(C)c3nc21	5.01µM*	-10.6%	-10.2%	5.1%
COc1ccc(Nc2nc(N3CCCCC3)nc(N3CCCCC3)n2)c(OC)c1	?	2.0%[11.4 µM]	-6.8%	0.0%[11.4 µM]
COc1ccccc1CNc1ncnc2ccc(-c3ccccc3C#N)cc12	?	?	25.1µM*	?
COc1cccc(NC(=O)c2ccccc2-c2nc(-c3ccccc3)no2)c1	?	?	-14.5%	10µM*
CC(=O)c1cccc(NC(=O)c2cc(-n3cnnc3)ccc2Cl)c1	-12.4%	1.8%	-22.1%	2.4%
O=C(O)C1CC(=O)N(Cc2ccccc2)C1 (centres undefined)	?	-0.7%	-13.2%	0.6%
CCOC(=O)Cn1c(CN2CCN(c3cccc(Cl)c3)CC2)nc2c1c(=O)[nH]c(=O)n2C	?	?	·	20µM*
c1ccc(-c2nc3nc4ccccc4nc3n2Cc2ccco2)cc1	?	?	-5.4%	10µM*
N#Cc1cc2c(=O)n3ccccc3nc2n(CCN2CCOCC2)c1=O	?	-4.0%	-17.5%	-7.4%
Cc1cc(C)c2cc(CN(CCO)C(=O)Nc3ccc(Cl)cc3)c(=O)[nH]c2c1	8.8%	4.4%	31.6µM*	2.7%
CCN(C(=O)c1ccnc(C(C)(C)C)c1)c1ccccc1	18.5%	16.4%	8.2%	20.8%
COc1ccc(NC(=O)c2cnn3c(C(F)(F)F)cc(-c4ccco4)nc23)cc1OC	?	-4.3%[11.4 µM]	-21.2%	-1.8%[11.4 µM]
COc1cc(CNc2cc(C)ccc2C)cc(OC)c1OC	·	15.7%	·	13.2%
N#Cc1cc2c(=O)n3ccccc3nc2n(CCCN2CCOCC2)c1=O	10µM*	-1.0%	-25.2%	-6.6%
CCCC(=O)Nc1cc(-c2nn(C)c(=O)c3ccccc23)ccc1OC	12.6µM*	7.2%	-8.9%	6.9%
N#C/C(=C\NC(=S)c1ccncc1)c1nc2ccccc2s1	-9.4%[7.6 µM]	1.7%[11.4 µM]	7.6%[11.5 µM]	-1.1%[11.4 µM]
Oc1ccc(Cn2c(-c3ccc(O)cc3)nc3ccccc32)cc1	-2.2%[7.6 µM]	5.1%[11.4 µM]	-7.5%[11.5 µM]	-1.4%[11.4 µM]
SMILES	CRE Fsk mod	TSHR agonist	ERK AVP block	HEK293 cAMP ctrl
CCOc1ccc(NCC2CCOC(C)(C)C2)cc1 (centres undefined)	3.16µM*	13.3%	?	0.7%
Cn1nc(C(=O)NCc2ccccn2)c2ccccc2c1=O	15.6%	2.8%	?	-1.6%
CC(=O)N[C@@H]1CONC1=O	-9.0%[7.6 µM]	1.7%[11.4 µM]	17.6%[11.5 µM]	1.7%[11.4 µM]
Cc1ccc(-c2nnc(SCC(=O)N3CC(C)CC(C)C3)o2)cc1C (centres undefined)	9.8%	?	?	15.8µM*
O=C(c1ccco1)N1CCN(S(=O)(=O)c2ccc(Oc3ccccc3)cc2)CC1	19.6%	?	1.0%	20µM*
Cc1cccn2cc(CCNS(=O)(=O)c3ccc4c(c3)OCCO4)nc12	10µM*	?	·	?
COc1ccc(-n2c(=O)cnc3cnc(N(C)C)nc32)cc1	10µM*	11.9%	-29.9%	14.6%
C[C@@H](C(=O)N[C@@H](CO)Cc1ccccc1)[C@H]1C[C@]1(C)[C@H](NC(=O)OCc1ccccc1)c1ccccc1	-22.9%	?	4.9%	10µM*
